Data: PubChem BioAssay AID504545 (Broad Institute, 2011)
Measured potencies and affinities stand elsewhere. Records with an inconclusive call do not appear. Activity calls are given as the source filed them. How the calls were made is not given here.

Target: Cyclin-dependent kinase 5 activator 1 (Homo sapiens) + Cyclin-dependent kinase 5 (Homo sapiens) (UniProt Q15078+Q00535)
Assay: CDK5/p35 kinase inhibitors, dose response, biochemical, cherry-picked samples, set 2 (AID 504545)
Conditions: biochemical plate reader; series mostly up to 30 µM; activity change, negative = inhibition: at the top concentration

Chain of Cyclin-dependent kinase 5 activator 1 (Homo sapiens) + Cyclin-dependent kinase 5 (Homo sapiens) (Q00535 whole entry, looked up): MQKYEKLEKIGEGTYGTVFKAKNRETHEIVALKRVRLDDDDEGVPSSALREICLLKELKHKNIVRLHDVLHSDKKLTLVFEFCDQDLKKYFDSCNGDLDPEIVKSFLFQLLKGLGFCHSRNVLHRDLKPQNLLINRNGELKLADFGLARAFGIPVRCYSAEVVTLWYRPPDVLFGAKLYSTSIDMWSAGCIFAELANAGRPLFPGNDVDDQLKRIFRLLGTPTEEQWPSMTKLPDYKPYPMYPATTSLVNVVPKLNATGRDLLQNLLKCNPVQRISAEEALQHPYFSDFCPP
Chain of Cyclin-dependent kinase 5 activator 1 (Homo sapiens) + Cyclin-dependent kinase 5 (Homo sapiens) (Q15078 whole entry, looked up): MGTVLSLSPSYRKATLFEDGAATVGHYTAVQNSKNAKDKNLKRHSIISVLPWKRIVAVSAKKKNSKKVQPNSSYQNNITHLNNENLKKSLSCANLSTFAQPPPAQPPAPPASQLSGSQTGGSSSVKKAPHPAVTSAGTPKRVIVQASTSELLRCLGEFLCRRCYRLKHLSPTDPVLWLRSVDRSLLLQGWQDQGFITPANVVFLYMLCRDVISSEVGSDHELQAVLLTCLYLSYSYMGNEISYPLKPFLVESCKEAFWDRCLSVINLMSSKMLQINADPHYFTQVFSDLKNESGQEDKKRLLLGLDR

Activity change, negative = inhibition, inactive:
Cc1ccc(C(=O)O/N=C(\N)c2ccccn2)cc1C 12.2%
CC(C)(C)c1ccc(C(=O)O/N=C(\N)c2ccccn2)cc1 11.4%
Cc1ccc2[nH]c(C(F)(F)F)cc(=O)c2c1 12.4%
CN(C)N1C(N)=C(C#N)C(c2cccs2)C2=C1CCCC2=O (centres undefined) -19.4%
CCc1cc(C(=O)c2ccc(OC)cc2)c(N)s1 13%
Nc1ncnc2c1ncn2C1OC(CO)C(O)C1O (centres undefined) -1.99%
COc1cc(OC)c(C(=O)N2CCN(c3ccccn3)CC2)cc1OC 4.37%
Cc1nc(Nc2ccccc2)sc1C(=O)c1ccccc1 -4.27%
Oc1ccc(C=NNc2ccccn2)c(O)c1 -16.7%
Cc1ccc2nc(NCc3ccccc3)c(C#N)cc2c1 15.1%
O=[N+]([O-])c1ccc2c(c1)/C(=N\O)c1ccccc1-2 -11.8%
CC(C)[C@H](CO)N(Cc1cccc(F)c1)c1nc(Nc2cccc(Cl)c2)c2ncn(C(C)C)c2n1 -8.3%
COc1cc(OC)cc(C(=O)NNC(=O)c2ccccn2)c1 6.58%
COc1ccccc1C(=O)N1CCN(c2ccccn2)CC1 -5.86%
Cc1ccc2nc(Cl)c(C#N)cc2c1 8.05%
Cc1cccc(/N=C/c2c(O)ccc3oc4c(c23)CCCC4)n1 4.05%
COc1cc(OC)cc(C(=O)N2CCN(c3ccccn3)CC2)c1 1.08%
Cc1nn(-c2ccccn2)c2c1C(=O)CC(C)(C)C2Br (centres undefined) 5.29%
CCN1C(=O)/C(=C2/Sc3ccc(OC)cc3N2C)SC1=Nc1cccc(O)c1 13%
COc1ccc2oc(C(=O)NCCC(C)C)c(C)c2c1 15.4%
CC(=O)[C@H]1CC[C@H]2[C@@H]3CC=C4C[C@@H](OS(=O)(=O)O)CC[C@]4(C)[C@H]3CC[C@]12C -5.29%
CC(C)n1cnc2c(NCc3ccc(S(N)(=O)=O)cc3)nc(NCc3ccc(S(N)(=O)=O)cc3)nc21 -18.7%
CCNc1nc(Nc2ccc(C)c(Cl)c2)c2cnn(C)c2n1 10.2%
Clc1cccc(Cl)c1/C=N/Nc1c(Cl)cncc1Cl -9.72%
CCOc1cc(C(=O)N2CCN(c3ccccn3)CC2)cc(OCC)c1OCC 3.8%
CC(C)(C)N=Cc1c(O)ccc2oc3c(c12)CCCC3 -1.17%
C=CC(=O)Nc1ccc(Nc2ccnc(Nc3ccc(N4CCN(C)CC4)cc3)n2)cc1 14.6%
COc1ccc2nc(C(F)(F)C(F)(F)F)c(C#N)c(N)c2c1 2.9%
O=C(NNC(=O)c1ccccn1)c1ccc(OC(F)F)cc1 4.47%
